Source: PubChem (several laboratories)
Shown are actives, neighbours in structure and some others; about 5.2% of the full set was active somewhere.
PostGolgi yeast – growth inhibition of a yeast mutant, post-Golgi transport screen. post-Golgi transport phenotypic cell assay. 98,000 compounds, 0.9% hits. inhibition, % at 10 µM. AID 739;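 also: yeast cells grown in 1536-well plates; yeast grown about 18 h at 30C before absorbance read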
EphB4 ephrin blk – EphB4-ephrin-B2 interaction antagonism; P54760; inhibition, % at 7 µM; AID 720; 97,000 compounds, 0.15% hits; EphB4 LBD / TNYL-RAW-Alexa532 peptide, fluorescence polarization;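 active = inhibition above the screen-wide mean inhibition plus 3 SD, cut at about 15% in these data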;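 also: 0% = DMSO wells and 100% = excess unlabeled TNYL-RAW peptide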
Calb biofilm kill – kills Candida albicans biofilms; C. albicans biofilm + clotrimazole, Alamar Blue; AID 834; inhibition, % at 6 µM; 85,000 compounds, 0.14% hits;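 active = inhibition above 20%; inactive = inhibition below 20%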;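 also: preformed 24 hr biofilms exposed to compound for 48 hr; 0% = biofilm without compound and 100% = blank killed by clotrimazole plus chlorhexidine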
PostGolgi ctrl – growth of the yeast control strain, post-Golgi counter-screen; efflux-deficient yeast background strain, growth absorbance A615, 16 h; 98,000 compounds, 5% hits; inhibition, % at 10 µM
* = called active by the depositor. Rule as the data show it, unless noted: active = inhibition above about 30%; inactive = the rest.

What do the screens show for `COc1cccc(-c2nnc(SCC(=O)Nc3ccc(S(N)(=O)=O)cc3)n2C)c1`?
PostGolgi yeast: -5; EphB4 ephrin blk: -7; Calb biofilm kill: 3; PostGolgi ctrl: 11

How did C=CCn1c(SCCCc2ccccc2)nc2c1c(=O)[nH]c(=O)n2C do in these assays?
PostGolgi yeast: 6; Calb biofilm kill: 16; PostGolgi ctrl: 30

How did Fc1cccc(-c2cc3nc4c(c(N5CCC6(CC5)OCCO6)n3n2)CCCC4)c1 do in these assays?
PostGolgi yeast: 9; Calb biofilm kill: 5; PostGolgi ctrl: 81*

Results for Cc1cccc(C(=O)N/N=C/c2ccncc2)c1 ?
PostGolgi yeast: -2; EphB4 ephrin blk: -8; PostGolgi ctrl: -5

Results for COc1ccc(C(=O)OC(C(=O)c2ccccc2)c2ccccc2)cc1 (stereo not drawn) ?
PostGolgi yeast: -1; EphB4 ephrin blk: 1; PostGolgi ctrl: 66*

Results for Cc1cc(S(=O)(=O)Nc2ccc(N(C)C)cc2)c(C)s1 ?
PostGolgi yeast: 20; EphB4 ephrin blk: 4; Calb biofilm kill: 4; PostGolgi ctrl: 48*

How did O=c1c(-c2ccnn2-c2cccc(Cl)c2)cnc2n1CCS2 do in these assays?
PostGolgi yeast: -8; EphB4 ephrin blk: -1; Calb biofilm kill: -2; PostGolgi ctrl: 5

Results for Cc1ccc(C(C)C)cc1OCCOCCN1CCCC1 ?
PostGolgi yeast: -7; EphB4 ephrin blk: -1; Calb biofilm kill: 2; PostGolgi ctrl: 11

What do the screens show for `CCn1c(CSc2nc3ccccc3s2)nnc1SCC(=O)c1ccc(Cl)cc1`?
PostGolgi yeast: -9; EphB4 ephrin blk: 6; PostGolgi ctrl: 43*

How did O=C(CN1C(=O)c2ccccc2S1(=O)=O)Nc1cccnc1 do in these assays?
EphB4 ephrin blk: 0; Calb biofilm kill: 9

Results for CNC(=S)NNC(=O)COc1cccc(C)c1C ?
EphB4 ephrin blk: 5

What do the screens show for `Nc1nc(Cl)cc(N2CCC(c3cc(-c4ccc(Cl)cc4)n[nH]3)CC2)n1`?
PostGolgi yeast: 16; EphB4 ephrin blk: -6; PostGolgi ctrl: 102*

How did CC1(C)Cc2c(ccc3ccccc23)C(NNC(=O)c2cccnc2)=N1 do in these assays?
PostGolgi yeast: 24; EphB4 ephrin blk: 9; Calb biofilm kill: 2; PostGolgi ctrl: -3

Results for COc1cc(C2C3=C(CC(C)(C)CC3=O)N(C)C(=O)N2C)cc(OC)c1OC (stereo not drawn) ?
PostGolgi yeast: 9; EphB4 ephrin blk: -10; Calb biofilm kill: 5; PostGolgi ctrl: 10

How did O=C1CCCC2=C1C(O)(C(F)(F)F)C(=O)N2Cc1ccccc1 (stereo not drawn) do in these assays?
PostGolgi yeast: -2; EphB4 ephrin blk: 1; PostGolgi ctrl: -2

What do the screens show for `COc1ccc(-c2cc(C(F)(F)F)c3c(=O)n(-c4ccccc4)[nH]c3n2)cc1`?
PostGolgi yeast: 13; EphB4 ephrin blk: 5; Calb biofilm kill: -1; PostGolgi ctrl: 33*

What do the screens show for `COC(=O)C1=C(CSc2nncn2C)NC(=O)NC1c1ccc(F)cc1` (stereo not drawn)?
PostGolgi yeast: -3; EphB4 ephrin blk: 0; Calb biofilm kill: 7; PostGolgi ctrl: 6

What do the screens show for `Cc1nc(NCCc2ccccc2F)c(C#N)c(C)c1[N+](=O)[O-]`?
PostGolgi yeast: 15; EphB4 ephrin blk: 5; PostGolgi ctrl: 18

How did Cc1[nH]nc2c1C(c1cn[nH]c1-c1ccc(F)cc1)C(C#N)=C(N)O2 (stereo not drawn) do in these assays?
PostGolgi yeast: 14; EphB4 ephrin blk: 1; Calb biofilm kill: 9; PostGolgi ctrl: -2

What do the screens show for `COc1cccc(C(=O)Nc2c(C)n[nH]c2C)c1`?
PostGolgi yeast: 3; EphB4 ephrin blk: -3; Calb biofilm kill: 6; PostGolgi ctrl: -7

What do the screens show for `CCCNS(=O)(=O)c1ccc(OCC(=O)N2CCC(C(=O)OCC)CC2)cc1`?
PostGolgi yeast: -7; EphB4 ephrin blk: 1; Calb biofilm kill: 4; PostGolgi ctrl: 31*

Results for CC(C)CCn1c(SCCN2CCOCC2)nc2c1c(=O)[nH]c(=O)n2C ?
PostGolgi yeast: 29; EphB4 ephrin blk: 18*; Calb biofilm kill: 3; PostGolgi ctrl: -4

What do the screens show for `N#Cc1ccc(-n2c(-c3ccccc3)nnc2-c2ccccc2)cc1C#N`?
PostGolgi yeast: 4; EphB4 ephrin blk: 0; Calb biofilm kill: 4; PostGolgi ctrl: 41*

How did COc1ccc(Oc2cc(C(F)(F)F)cnc2C(N)=O)cc1 do in these assays?
PostGolgi yeast: 12; EphB4 ephrin blk: 8; Calb biofilm kill: 3; PostGolgi ctrl: -6

What do the screens show for `O=C(Nc1nc(-c2ccccc2)c(-c2ccccc2)o1)c1ccc(F)cc1`?
PostGolgi yeast: 98*; EphB4 ephrin blk: 5; PostGolgi ctrl: 85*

Results for COc1ccc(CN2CCc3ccccc3C2)c(OC)c1OC ?
PostGolgi yeast: -2; EphB4 ephrin blk: 6; Calb biofilm kill: 0; PostGolgi ctrl: -1

Results for Cc1cccc(C(=O)O/N=C(\N)Cc2ccc([N+](=O)[O-])cc2)c1 ?
PostGolgi yeast: -3; EphB4 ephrin blk: 2; Calb biofilm kill: -1; PostGolgi ctrl: 15
